Laboratory results: ChEMBL document CHEMBL3988442, “University of Dundee, Small-Polar-MMV Screening Library” (2021)
Measured potencies and affinities stand elsewhere.

These compounds were tested against Protein translocase subunit SecA (Escherichia coli (strain K12)) (UniProt P10408) (assay: Assay to Identify E. coli SecA ATPase Inhibitors). Settings: 30 µM.
Assay type: functional
Set-up: scale not given: direction of the effect not stated beside the values

Protein translocase subunit SecA (Escherichia coli (strain K12)), sequence (P10408 whole entry): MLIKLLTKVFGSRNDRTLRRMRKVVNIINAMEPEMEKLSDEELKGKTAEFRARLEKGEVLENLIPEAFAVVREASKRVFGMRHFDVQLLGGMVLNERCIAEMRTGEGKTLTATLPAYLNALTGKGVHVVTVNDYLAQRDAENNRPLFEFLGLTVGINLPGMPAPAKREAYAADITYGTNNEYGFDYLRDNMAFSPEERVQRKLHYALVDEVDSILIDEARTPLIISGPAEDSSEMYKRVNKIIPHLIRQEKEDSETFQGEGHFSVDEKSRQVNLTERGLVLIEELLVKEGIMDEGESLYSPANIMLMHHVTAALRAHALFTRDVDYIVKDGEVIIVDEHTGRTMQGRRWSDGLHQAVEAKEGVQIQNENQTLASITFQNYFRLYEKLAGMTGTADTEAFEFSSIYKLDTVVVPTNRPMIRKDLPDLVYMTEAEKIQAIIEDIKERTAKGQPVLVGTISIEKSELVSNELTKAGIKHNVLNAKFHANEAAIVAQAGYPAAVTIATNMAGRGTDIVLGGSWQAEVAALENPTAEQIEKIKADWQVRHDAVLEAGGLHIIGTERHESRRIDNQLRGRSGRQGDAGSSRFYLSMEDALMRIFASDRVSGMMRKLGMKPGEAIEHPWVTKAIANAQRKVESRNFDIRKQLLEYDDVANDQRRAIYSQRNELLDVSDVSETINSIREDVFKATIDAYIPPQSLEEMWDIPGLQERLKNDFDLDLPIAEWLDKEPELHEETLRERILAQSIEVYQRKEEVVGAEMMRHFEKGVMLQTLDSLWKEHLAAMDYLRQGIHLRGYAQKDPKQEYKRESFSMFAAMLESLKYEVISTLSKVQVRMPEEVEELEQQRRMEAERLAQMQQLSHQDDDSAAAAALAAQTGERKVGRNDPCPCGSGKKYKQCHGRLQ

Row | SMILES | Percent Effect [%]
1 | CCC1CN(c2nnc(C)c(C)c2C#N)CCO1 (stereo not given) | -3.31
2 | COC(=O)c1ccccc1NC(=O)c1nc2ccccc2n(C)c1=O | -1.59
3 | CCn1cnnc1C1CCN(C(=O)c2ccc(C(=O)OC)s2)CC1 | -6.84
4 | COc1ccc(NC(=O)CNc2cccc3c2CCCC3)c(OC)c1 | -6.64
5 | Cc1ccc(N2CCCC(NCc3cccc4c3OCCO4)C2)nn1 (stereo not given) | -2.62
6 | Cc1nc(CN2C(=O)C[C@@H]3[C@@H]2CCN3C(=O)C2CCOCC2)cs1 | -0.279
7 | Cc1cnn(CC2CCCCN2CCC(=O)Nc2cc(C)on2)c1 (stereo not given) | -4.7
8 | COCC(=O)N1CCC2(CC1)COCCN2CCN(C)C | 0.864
9 | CCc1n[nH]c(C2CN(Cc3nccn3CC)CCO2)n1 (stereo not given) | -0.0966
10 | CCOc1cccc(NS(=O)(=O)c2cc(C)c(C(=O)O)s2)c1 | -6.74
11 | CCCNC(=O)c1sc(Nc2ccc(Cl)cn2)nc1C | -0.647
12 | CC(C)c1ncc2c(n1)CN(Cc1nc(Cc3ccccc3)no1)CC2 | -3.61
13 | CS(=O)(=O)NC1CCN(C(=O)NCCNc2ccccn2)CC1 | -6.26
14 | OCC1CCCN1c1cc(NCc2ccc(Cl)s2)ncn1 (stereo not given) | 0.246
15 | COc1cc(CCC(=O)NC2CC2)ccc1OCC(F)(F)F | -2.29
16 | CCS(=O)(=O)c1ccc(N2CCC(NC(C)=O)CC2)cc1 | -5.48
17 | CC(=O)c1cn(CCC(=O)N[C@H](C(=O)O)C(C)C)c2ccccc12 | -1.16
18 | CCS(=O)(=O)c1ccc(N2CCC(NC(=O)c3cnn(C)c3)CC2)cc1 | -5.94
19 | Cc1nc[nH]c1-c1nc2cc(S(=O)(=O)N3CCCC3)ccc2n1C | -4.38
20 | CCN(CCn1cccn1)Cc1nc(-c2ccccc2F)oc1C | -1.08

Row | SMILES | Percent Effect [%]
21 | CN(Cc1ccncc1)C(=O)Nc1cnn(CC2CCCO2)c1 (stereo not given) | 0.7
22 | Cc1cccc(-c2ccc(C(=O)NCC3CCOC3)c(=O)[nH]2)c1 (stereo not given) | -2.02
23 | COc1ccc(C2CCCN2C(=O)NCCNc2ncccn2)cc1 (stereo not given) | 0.96
24 | Cc1cc(C)c2nc(CN3CC[C@@H](O)C3)cc(O)c2c1 | -2.1
25 | CCOc1cccc(CNC(=O)NCC(O)c2cccc(F)c2)c1 (stereo not given) | -5.26
26 | CN(C)C1CCN(C(=O)NCc2ccc(Cn3cncn3)cc2)CC1 | -4.29
27 | Cc1nn(C)c(C)c1C1CCCN1C(=O)CCCn1cccn1 (stereo not given) | 0.0877
28 | O=C(NC1CCS(=O)(=O)C1)c1sccc1-c1ccc(F)cc1 (stereo not given) | -6.43
29 | O=C(NCCn1ccnc1)c1cccc(F)c1 | -1.92
30 | CCC(=O)N1Cc2nccn2CC(CN(C)Cc2cccnc2)C1 (stereo not given) | -1.64
31 | Cc1nc(N2CCN(C(=O)c3ccc(O)cc3)CC2)c2cnn(C)c2n1 | -0.631
32 | CCOC(=O)C1CCN(C(=O)Cn2ccc3cc(Br)ccc32)CC1 | -3.71
33 | Cc1cccc(CN2C[C@@H]3CN(C(=O)c4ccsc4)C[C@@H]3C2=O)c1 | -2.06
34 | CN(C)S(=O)(=O)c1ccc(OCCNCCn2cccn2)cc1 | -6.54
35 | CN(C)S(=O)(=O)N1CCC2(CCCN(Cc3ccc(F)cc3)C2=O)C1 (stereo not given) | -4.94
36 | CCOc1nnc(CN(C)C2CCCN(c3cccnn3)C2)s1 (stereo not given) | -2.38
37 | Cc1cc(-c2nnn(CCC(N)=O)n2)ccc1F | -3.96
38 | Cn1cc(C(=O)CC2CCCN2C(=O)c2cncc3ccccc23)cn1 (stereo not given) | -2.2
39 | Cc1ccccc1CSCCn1nc2ccccn2c1=O | -1.42
40 | Cn1ccnc1-c1cccc(NC(=O)NCCCO)c1 | -0.628

The compounds below were run against T1, Ubiquitin-activating enzyme e1, putative (Leishmania donovani (strain BPK282A1)) (UniProt E9BSI1) (assay: Leishmania donovani Ubiquitin Activating Enzyme (LdE1)). Settings: 30 µM.
T1 sequence (whole entry): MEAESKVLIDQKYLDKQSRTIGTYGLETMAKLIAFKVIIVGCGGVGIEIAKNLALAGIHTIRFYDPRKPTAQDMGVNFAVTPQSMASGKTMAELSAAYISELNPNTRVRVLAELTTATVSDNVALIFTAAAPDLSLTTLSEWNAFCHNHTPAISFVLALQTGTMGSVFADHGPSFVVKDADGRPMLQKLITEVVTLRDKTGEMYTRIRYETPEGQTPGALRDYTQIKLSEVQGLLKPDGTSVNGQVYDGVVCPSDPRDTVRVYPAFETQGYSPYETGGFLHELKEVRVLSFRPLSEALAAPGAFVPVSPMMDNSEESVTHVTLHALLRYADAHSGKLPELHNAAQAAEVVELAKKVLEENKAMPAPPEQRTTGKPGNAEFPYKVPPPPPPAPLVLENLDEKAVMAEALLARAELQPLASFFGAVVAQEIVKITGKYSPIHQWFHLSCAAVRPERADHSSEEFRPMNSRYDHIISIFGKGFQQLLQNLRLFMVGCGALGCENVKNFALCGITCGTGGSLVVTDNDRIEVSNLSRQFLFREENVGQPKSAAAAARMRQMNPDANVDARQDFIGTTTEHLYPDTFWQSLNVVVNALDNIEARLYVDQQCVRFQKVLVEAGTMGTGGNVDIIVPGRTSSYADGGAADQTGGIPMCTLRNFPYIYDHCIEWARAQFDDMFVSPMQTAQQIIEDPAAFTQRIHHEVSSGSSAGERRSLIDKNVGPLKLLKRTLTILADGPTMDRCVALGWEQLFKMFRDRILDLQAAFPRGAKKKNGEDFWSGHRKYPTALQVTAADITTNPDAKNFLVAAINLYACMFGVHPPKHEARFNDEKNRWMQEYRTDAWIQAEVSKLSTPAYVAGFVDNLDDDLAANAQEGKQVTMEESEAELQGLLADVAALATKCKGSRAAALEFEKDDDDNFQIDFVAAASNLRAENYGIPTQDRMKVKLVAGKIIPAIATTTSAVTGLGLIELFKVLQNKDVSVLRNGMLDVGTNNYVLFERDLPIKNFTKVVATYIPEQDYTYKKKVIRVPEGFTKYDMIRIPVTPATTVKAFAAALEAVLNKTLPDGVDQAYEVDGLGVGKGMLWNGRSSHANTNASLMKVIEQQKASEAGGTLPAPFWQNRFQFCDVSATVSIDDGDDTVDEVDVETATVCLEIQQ
Assay type: functional
Set-up: scale not given: direction of the effect not stated beside the values

Row | SMILES | Percent Effect [%]
41 | CCC1CN(c2nnc(C)c(C)c2C#N)CCO1 (stereo not given) | 2.63
42 | COC(=O)c1ccccc1NC(=O)c1nc2ccccc2n(C)c1=O | 10.4
43 | CCn1cnnc1C1CCN(C(=O)c2ccc(C(=O)OC)s2)CC1 | 10.4
44 | COc1ccc(NC(=O)CNc2cccc3c2CCCC3)c(OC)c1 | -2.7
45 | Cc1ccc(N2CCCC(NCc3cccc4c3OCCO4)C2)nn1 (stereo not given) | 16.2
46 | Cc1nc(CN2C(=O)C[C@@H]3[C@@H]2CCN3C(=O)C2CCOCC2)cs1 | 8.22
47 | Cc1cnn(CC2CCCCN2CCC(=O)Nc2cc(C)on2)c1 (stereo not given) | 3.8
48 | COCC(=O)N1CCC2(CC1)COCCN2CCN(C)C | -5.33
49 | CCc1n[nH]c(C2CN(Cc3nccn3CC)CCO2)n1 (stereo not given) | 20.8
50 | CCOc1cccc(NS(=O)(=O)c2cc(C)c(C(=O)O)s2)c1 | 8.11
51 | CCCNC(=O)c1sc(Nc2ccc(Cl)cn2)nc1C | 17.3
52 | CC(C)c1ncc2c(n1)CN(Cc1nc(Cc3ccccc3)no1)CC2 | 10.8
53 | CS(=O)(=O)NC1CCN(C(=O)NCCNc2ccccn2)CC1 | 10.8
54 | OCC1CCCN1c1cc(NCc2ccc(Cl)s2)ncn1 (stereo not given) | 8.86
55 | COc1cc(CCC(=O)NC2CC2)ccc1OCC(F)(F)F | 18.4
56 | CCS(=O)(=O)c1ccc(N2CCC(NC(C)=O)CC2)cc1 | 2.67
57 | CC(=O)c1cn(CCC(=O)N[C@H](C(=O)O)C(C)C)c2ccccc12 | 12
58 | CCS(=O)(=O)c1ccc(N2CCC(NC(=O)c3cnn(C)c3)CC2)cc1 | 2.67
59 | Cc1nc[nH]c1-c1nc2cc(S(=O)(=O)N3CCCC3)ccc2n1C | 11
60 | CCN(CCn1cccn1)Cc1nc(-c2ccccc2F)oc1C | -6.94

Row | SMILES | Percent Effect [%]
61 | CN(Cc1ccncc1)C(=O)Nc1cnn(CC2CCCO2)c1 (stereo not given) | 5.41
62 | Cc1cccc(-c2ccc(C(=O)NCC3CCOC3)c(=O)[nH]2)c1 (stereo not given) | 10.8
63 | COc1ccc(C2CCCN2C(=O)NCCNc2ncccn2)cc1 (stereo not given) | 2.74
64 | Cc1cc(C)c2nc(CN3CC[C@@H](O)C3)cc(O)c2c1 | 0
65 | CCOc1cccc(CNC(=O)NCC(O)c2cccc(F)c2)c1 (stereo not given) | 16.2
66 | CN(C)C1CCN(C(=O)NCc2ccc(Cn3cncn3)cc2)CC1 | -5.41
67 | Cc1nn(C)c(C)c1C1CCCN1C(=O)CCCn1cccn1 (stereo not given) | 0
68 | O=C(NC1CCS(=O)(=O)C1)c1sccc1-c1ccc(F)cc1 (stereo not given) | 5.41
69 | O=C(NCCn1ccnc1)c1cccc(F)c1 | 18.4
70 | CCC(=O)N1Cc2nccn2CC(CN(C)Cc2cccnc2)C1 (stereo not given) | 13.3
71 | Cc1nc(N2CCN(C(=O)c3ccc(O)cc3)CC2)c2cnn(C)c2n1 | 0
72 | CCOC(=O)C1CCN(C(=O)Cn2ccc3cc(Br)ccc32)CC1 | 14.7
73 | Cc1cccc(CN2C[C@@H]3CN(C(=O)c4ccsc4)C[C@@H]3C2=O)c1 | 7.79
74 | CN(C)S(=O)(=O)c1ccc(OCCNCCn2cccn2)cc1 | 1.27
75 | CN(C)S(=O)(=O)N1CCC2(CCCN(Cc3ccc(F)cc3)C2=O)C1 (stereo not given) | 8.22
76 | CCOc1nnc(CN(C)C2CCCN(c3cccnn3)C2)s1 (stereo not given) | 10.5
77 | Cc1cc(-c2nnn(CCC(N)=O)n2)ccc1F | 13.7
78 | Cn1cc(C(=O)CC2CCCN2C(=O)c2cncc3ccccc23)cn1 (stereo not given) | 6.33
79 | Cc1ccccc1CSCCn1nc2ccccn2c1=O | 15.6
80 | Cn1ccnc1-c1cccc(NC(=O)NCCCO)c1 | 6.94
